IL-1B inflam inh – inhibitors of inflammasome signaling (IL-1 beta secretion) | THP-1 LPS/ATP IL-1B secretion, AlphaLISA, 16 h; hits give low values | activity change, % at 57.5 µM | 4.7% of 360,000 active; in the data active means activity change below about -50%; inconclusive means mostly about -30% to -49%
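Secreted IL-1B measured by AlphaLISA bead assay after 16 h compound exposure of THP-1 cells; compounds (final up to 57.5 uM) added 1 h before LPS (250 ng/mL) and ATP (1.25 mM) stimulation; lower signal means less secretion.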
TDP1 inh – blocks human tyrosyl-DNA phosphodiesterase 1 | recombinant TDP1, AlphaScreen DNA substrate cleavage | Potency, µM (top dose mostly 130 µM), inactives show at the highest dose activity change, negative = inhibition, hits mostly inhibitors | 0.28% of 350,000 active; further: potency means the concentration at half of the fitted maximal effect; nearly all actives have a fitted effect of over 40% in size
Target sequence (Q9NUW8 whole entry, looked up): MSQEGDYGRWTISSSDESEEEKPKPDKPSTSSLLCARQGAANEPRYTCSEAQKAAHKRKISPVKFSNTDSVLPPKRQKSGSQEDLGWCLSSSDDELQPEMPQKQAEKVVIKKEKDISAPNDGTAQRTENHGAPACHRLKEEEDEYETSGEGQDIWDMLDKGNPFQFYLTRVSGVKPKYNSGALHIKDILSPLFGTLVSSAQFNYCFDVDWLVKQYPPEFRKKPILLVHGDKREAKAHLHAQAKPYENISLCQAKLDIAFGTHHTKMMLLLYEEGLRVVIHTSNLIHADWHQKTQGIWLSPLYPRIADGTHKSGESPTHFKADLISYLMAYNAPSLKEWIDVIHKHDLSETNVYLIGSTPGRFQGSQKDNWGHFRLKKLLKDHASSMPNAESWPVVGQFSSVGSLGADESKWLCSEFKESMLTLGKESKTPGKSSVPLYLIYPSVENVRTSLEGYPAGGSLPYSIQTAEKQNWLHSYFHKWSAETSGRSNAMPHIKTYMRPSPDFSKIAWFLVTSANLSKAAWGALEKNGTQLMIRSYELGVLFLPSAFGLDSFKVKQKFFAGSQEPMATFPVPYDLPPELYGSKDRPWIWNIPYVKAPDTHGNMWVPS
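E. coli-derived human Tdp1, 1 nM final. Cpd preinc 15 min RT; substrate 15 nM final, 5 min RT; AS bead mix 10 ug/ml final, 10 min RT. Signal loss = tyrosine-FITC cleavage. No-enzyme wells = max signal.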
TDP1 cell CPT – growth inhibition of DT40 Tdp1-/-;hTDP1 cells with camptothecin (screen for TDP1 inhibitors); chicken DT40 Tdp1-/-;hTDP1 cells + 20 nM CPT, ATP luminescence, 48 h; Potency, µM (series often up to 46.2 µM), inactives show at the top dose activity change, negative = growth inhibition, actives largely listed as inhibitors; 12% of 420,000 active; AID 686979; further: potency means the concentration at half of the fitted maximal effect; nearly all actives have a fitted effect of over 55% in size
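Chicken DT40 Tdp1-/- cells complemented with human TDP1, 400 cells/well, exposed to compounds plus 20 nM camptothecin for at least 48 h at 37 C; viability read as ATP content by CellTiter-Glo luminescence.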
TDP1 cell noCPT – qHTS for Inhibitors of human tyrosyl-DNA phosphodiesterase 1 (TDP1): qHTS in cells in absence of CPT; DT40 Tdp1-/- hTDP1 cells, no CPT, ATP luminescence, 48 h; Potency, µM (highest dose often 46.2 µM), for inactives: at the highest dose activity change, negative = growth inhibition, most hits filed as inhibitors; 15% of 420,000 active; AID 686978, 2013; further: potency means the concentration at half of the fitted maximal effect; nearly all actives have a fitted effect of over 55% in size
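Growth of hTDP1-complemented DT40 Tdp1-knockout cells is measured by ATP luminescence after at least 48 hr compound exposure at 37 °C, with DMSO substituting for the 20 nM CPT used in the parallel screen.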
Giardia killer – kills Giardia lamblia. Giardia lamblia trophozoite viability. activity change, % at 7.66 µM, hits read low. 0.15% of 340,000 active; in the data active means activity change below about -80%; inconclusive means between about -30% and that limit;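 further: parasites exposed to compound for two days anaerobically before the ATP read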
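ATP-content bioluminescence gauges trophozoite survival. Cells (100/well) receive compound and incubate anaerobically for 48 hrs at 37 deg C; detection reagent follows for 15-30 min at room temperature.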
ELG1 repair inh – ELG1-dependent DNA repair inhibition | HEK293T ELG1-luciferase reporter, luminescence, 16 h; DNA damage induced by 5-fluorouridine | Potency, µM (series often up to 46.1 µM), for the others: top-dose activity change, negative = inhibition, hits mostly inhibitors | 2.3% of 330,000 active; further: potency means the concentration at half of the fitted maximal effect; nearly all actives have a fitted effect of over 55% in size
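5-Fluorouridine DNA damage + compound/DMSO, 2,000 cells/well, 16 h, 37 °C/5% CO2. ONE-Glo, 30 min RT, luminescence. Readout = decrease in reporter signal.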
Numbers without * were called inactive; u = inconclusive; x = no result given; [ ] = remark or other dose. An excerpt weighted towards active compounds, which were near 19% of everything screened. Unless noted, the call rests on the fitted dose curve; in most records, active means well fitted curve in the direction sought with a large enough effect; inconclusive means small, poorly fitted or top-dose-only effect, or another doubt; inactive means no such curve, though single readings can be large; an effect the other way counts as inactive or inconclusive. On the % scale 0 is the no-effect control and ±100 the full control effect.

SMILES	IL-1B inflam inh	TDP1 inh	TDP1 cell CPT	TDP1 cell noCPT	Giardia killer	ELG1 repair inh
COC(=O)c1ccccc1NC(=O)C1=C(C)C(=O)OC12CCCCCC2	x	2%	18µM*	16µM*	x	x
CCn1c(SCC(=O)Nc2oc(-c3ccccc3)c(-c3ccccc3)c2C#N)nnc1-c1ccncc1	4	9%	13µM*	u	26	-13%
CCCNC(=O)c1c(N)n(-c2cc(OC)cc(OC)c2)c2nc3ccccc3nc12	-55*	1%	u	u	-8	18µM*
Cc1cc(C)n(CCNC(=O)c2cc(COc3ccc(F)cc3Cl)on2)n1	0	x	u	u	-12	-28%
COc1ccc(-c2coc3c(C(=O)NC4CCCCC4)cccc23)c(C)c1	-27	x	u	u	x	x
COc1ccc(CCC(=O)OCc2csc(CC(=O)Nc3ccccc3C)n2)cc1	-8	-2%	-12%	-20%	-10	20%
CCN(CC)CCSc1nnc2c3cc(C)ccc3n(Cc3ccccc3)c2n1	-67*	1%	u	21µM*	6	-7%
Cc1ccc(Nc2c(-c3ccc(C)o3)nc3ccccn23)cc1	x	3%	u	13µM*	13	x
O=C(c1cc(-c2ccc(Cl)cc2)nc2ccccc12)N1CCC1	-7	0%[0.505 µM]	18µM*	16µM*	11	-9%
O=C(CN1CCN(S(=O)(=O)c2ccc(Br)s2)CC1)NCC1CCCCC1	-5	x	-23%	u	x	x
Cc1ccc(C)c(C(=O)CC2(O)C(=O)N(C)c3ccccc32)c1 (stereo unspecified)	24	5%	-16%	4%	2	-2%
CCCS(=O)(=O)Nc1cccc(-c2ccc3nnc(C)n3n2)c1	20	3%	u	u	-20	u
COc1cccc(-c2nc(CS(=O)CC(=O)NCCc3ccccc3)c(C)o2)c1 (stereo unspecified)	30	5%	u	u	-1	22%
N#CCCN1CCN(C(=S)c2ccc(-c3ccc(Cl)cc3)o2)CC1	-13	5%	u	u	17	u
CC(C)CN(C(=O)c1ccc(S(=O)(=O)N2CCOCC2)cc1)C1CCS(=O)(=O)C1 (stereo unspecified)	-14	-4%	-36%	-23%	37	16%
C=C(C(=O)c1ccccc1)C(C)C(=C)C(=O)c1ccccc1	-103*	-5%	5.8µM*	5.8µM*	-20	21µM*
CCOc1ccc(C(=O)NC(C(=O)NCc2cccnc2)C(C)C)cc1 (stereo unspecified)	3	3%	-27%	-5%	3	10%
O=C(NCC1CCN(Cc2ccc(F)cc2)CC1)C1CCCN(c2ncnc3c2nc2n3CCCCC2)C1 (stereo unspecified)	u	4%	u	u	1	-19%
COc1cc(-c2cc3n(C)c(C)c(CCC(=O)O)c(=O)n3n2)cc(OC)c1OC	x	2%	12%	1%	x	x
c1ccc(CNc2ncnc3scc(-c4cccs4)c23)nc1	u	0%	10µM*	9.2µM*	-5	8.2µM*
Cc1nc2c3ccccc3nc(NNC(=O)CCC(=O)O)n2n1	x	-3%	-8%	-16%	x	x
CCOC(=O)c1ccc(NC(=O)c2ccc(C)c(S(=O)(=O)N3CCOCC3)c2)cc1	-14	5%	u	23µM*	-11	4.6µM*
CCc1ccc(/C=N/NC(=O)c2cc(-c3ccccc3OC)nc3ccccc23)s1	-6	6%	4.1µM*	12µM*	2	18µM*
Cc1ccc(C(=O)CCC(=O)Nc2ccccc2C)c(C)c1	-6	2%	4%	-22%	-3	17%
CCOC(=O)c1c(NS(C)(=O)=O)sc2c1CCC(C)C2 (stereo unspecified)	0	6%	-16%	u	-15	2%
SMILES	IL-1B inflam inh	TDP1 inh	TDP1 cell CPT	TDP1 cell noCPT	Giardia killer	ELG1 repair inh
CCCc1nc(SCC(=O)N2CCN(c3ccccc3)CC2)c2c(=O)n(C)c(=O)n(C)c2n1	16	3%	6.5µM*	7.3µM*	-15	u
COc1ccc(-c2nc3ccc(Cl)cn3c2Nc2ccc(C)cc2)cc1	x	-2%[12.3 µM]	u	u	x	x
Cc1nc(N2CCN(C)CC2)c2c(C)c(C(=O)Nc3ccc(C)c(F)c3)sc2n1	-60*	0%	16µM*	u	12	-14%
CC1=C(C(=O)N(C(C)C)C(C)C)CC(CC(=O)NCC2CCCCC2)C(=O)N1Cc1ccc(F)cc1 (stereo unspecified)	u	x	16µM*	18µM*	x	x
COc1ccc(N2CC(C(=O)N3CCN(C(=O)c4ccco4)CC3)CC2=O)cc1 (stereo unspecified)	0	1%[0.0935 µM]	9%	-2%	-17	16%
CON(C)C(=O)CC(CNC(=O)OC(C)(C)C)c1ccc(Cl)cc1 (stereo unspecified)	4	1%	u	15µM*	8	3%
O=C(CSc1ccc(F)cc1)Nc1ccc(Br)cc1	0	-4%	-30%	18µM*	-18	u
COc1cc(C(=O)Nc2ccc3oc(-c4ccc(C)c(Br)c4)nc3c2)cc(OC)c1OC	x	1%[12.3 µM]	21µM*	8.2µM*	x	x
COc1ccc(/C=N/n2cnnc2SCc2ccccc2)cc1	-20	8%	u	21µM*	4	6%
CCc1ccc(-n2c(=O)c3sc4ccccc4c3n(CC(=O)NC3CCCCC3)c2=O)cc1	x	4%	3%	u	x	x
CCOc1ccc(N2C(=O)c3[nH]nc(-c4ccc(OC)cc4)c3C2c2cccs2)cc1 (stereo unspecified)	x	10%	23µM*	26µM*	x	x
COC(=O)c1ccc(-n2c(C)cc(C(=O)CSc3cccc[n+]3[O-])c2C)cc1	11	8%	-25%	u	10	-1%
CC(C)C(NC(=O)c1ccccc1)C(=O)OCC(=O)N1CCCC1 (stereo unspecified)	15	0%	0%	9%	0	13%
Cc1nnc(NC(=O)CCS(=O)(=O)c2ccccc2)s1	-93*	2%[0.0935 µM]	16µM*	u	-10	-6%
CCc1nc2ccc(C(=O)NCc3ccccc3OC)cn2c1N(C=O)CCC(C)C	-9	x	23µM*	16µM*	x	x
O=C(O)C1CCCCC1C(=O)Nc1ccccc1Cl (stereo unspecified)	84	-2%	-15%	-13%	-4	1%
CC(C)Nc1ccc(-c2nc(-c3ccncc3)no2)cc1[N+](=O)[O-]	x	6%	-25%	-14%	x	x
CCOc1ccc(NCc2cccn2-c2nnc(N3CCC(C(=O)NCc4ccccc4Cl)CC3)s2)cc1	x	4%	-91%	12µM*	x	x
COc1ccc(C2NC(=S)NC3=C2CCCC3=C2SCCS2)cc1 (stereo unspecified)	-82*	5%	2.3µM*	2.9µM*	2	u
Cc1ccccc1-n1nnnc1Sc1nnnn1-c1ccccc1	-116*	3%	12µM*	8.2µM*	3	u
